Experimental data from PubChem BioAssay AID1159580 (chemical genetic matrix, 2015).
The whole screen tested about 5,500 compounds, of which about 2,000 (36%) were called active. Another 18% or so got no clear call; they are omitted. Cut-off read from the data, not from the text of the source: active = normalized growth mostly below about 0.91 (no sharp cut-off); inconclusive = no clear call, values can overlap the other calls; inactive = mostly above about 0.92. The list shows a part of the results.

Assay: chemical genetic growth profiling, strain panel (AID 1159580);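 note: tested at 20 µM; growth read once vehicle control cultures reached saturation at 30 °C; 1 = growth at the plate median or of vehicle wells; lower values mean less growth of the strain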
Details: growth OD
[1] = S. cerevisiae deletion strains, locus YAL013W, strain DEP1, stronger effect = lower value
[2] = S. cerevisiae deletion strains, locus YAL040C, strain CLN3, stronger effect = lower value
[3] = S. cerevisiae deletion strains, locus YCL061C, strain MRC1 (second series), stronger effect = lower value
[4] = S. cerevisiae deletion strains, locus YDR363W, strain ESC2, stronger effect = lower value
[5] = S. cerevisiae deletion strains, locus YER002W, strain NOP16, stronger effect = lower value
[6] = S. cerevisiae deletion strains, locus YMR263W, strain SAP30, stronger effect = lower value
[7] = S. cerevisiae deletion strains, locus YMR307W, strain GAS1, stronger effect = lower value
[8] = S. cerevisiae deletion strains, locus YNL153C, strain GIM3, stronger effect = lower value
[9] = S. cerevisiae deletion strains, locus YNL175C, strain NOP13, stronger effect = lower value
[10] = S. cerevisiae deletion strains, locus YNL197C, strain WHI3, stronger effect = lower value
[11] = S. cerevisiae deletion strains, locus YNL224C, strain SQS1, stronger effect = lower value
[12] = S. cerevisiae deletion strains, locus YNL322C, strain KRE1, stronger effect = lower value
[13] = S. cerevisiae deletion strains, locus YOR083W, strain WHI5 (second series), stronger effect = lower value
[14] = S. cerevisiae deletion strains, locus YPL055C, strain LGE1, stronger effect = lower value
[15] = S. cerevisiae deletion strains, locus YDR150W, strain NUM1, stronger effect = lower value
[16] = S. cerevisiae deletion strains, locus YGR078C, strain PAC10, stronger effect = lower value
[17] = S. cerevisiae deletion strains, locus YGR229C, strain SMI1, stronger effect = lower value
[18] = S. cerevisiae deletion strains, locus YJR075W, strain HOC1, stronger effect = lower value
[19] = S. cerevisiae deletion strains, locus YPL241C, strain CIN2, stronger effect = lower value
[20] = S. cerevisiae deletion strains, locus YHR030C, strain SLT2, stronger effect = lower value
[21] = S. cerevisiae deletion strains, locus YHR079C, strain IRE1, stronger effect = lower value
[22] = S. cerevisiae deletion strains, locus YJL095W, strain BCK1, stronger effect = lower value
[23] = S. cerevisiae deletion strains, locus YJR066W, strain TOR1, stronger effect = lower value
[24] = S. cerevisiae deletion strains, locus YLR113W, strain HOG1, stronger effect = lower value
[25] = S. cerevisiae deletion strains, locus YNL183C, strain NPR1, stronger effect = lower value
[26] = S. cerevisiae deletion strains, locus YOR231W, strain MKK1, stronger effect = lower value
[27] = S. cerevisiae deletion strains, locus YPL256C, strain CLN2, stronger effect = lower value
[28] = S. cerevisiae deletion strains, locus YBR229C, strain ROT2, stronger effect = lower value
[29] = S. cerevisiae deletion strains, locus YCL061C, strain MRC1, stronger effect = lower value
[30] = S. cerevisiae deletion strains, locus YDL101C, strain DUN1, stronger effect = lower value
[31] = S. cerevisiae deletion strains, locus YEL061C, strain CIN8, stronger effect = lower value
[32] = S. cerevisiae deletion strains, locus YHR087W, strain rtc3, stronger effect = lower value
[33] = S. cerevisiae deletion strains, locus YJR043C, strain POL32, stronger effect = lower value
[34] = S. cerevisiae deletion strains, locus YLR039C, strain RIC1, stronger effect = lower value
[35] = S. cerevisiae deletion strains, locus YLR058C, strain SHM2 (second series), stronger effect = lower value
[36] = S. cerevisiae deletion strains, locus YLR085C, strain ARP6, stronger effect = lower value
[37] = S. cerevisiae deletion strains, locus YLR262C, strain YPT6, stronger effect = lower value
[38] = S. cerevisiae deletion strains, locus YML094W, strain GIM5, stronger effect = lower value
[39] = S. cerevisiae deletion strains, locus YMR219W, strain ESC1, stronger effect = lower value
[40] = S. cerevisiae deletion strains, locus YNL298W, strain CLA4 (second series), stronger effect = lower value
[41] = S. cerevisiae deletion strains, locus YNR030W, strain Alg12, stronger effect = lower value
[42] = S. cerevisiae deletion strains, locus YPR135W, strain CTF4, stronger effect = lower value
[43] = S. cerevisiae strains, strain wild type, stronger effect = lower value

Measured: normalized growth

CCCN(CCC)[C@@H]1CCc2ccc(O)cc2C1
inactive: [1] 0.964 | [2] 1.03 | [3] 0.988 | [4] 0.989 | [5] 0.972 | [6] 0.983 | [7] 1.01 | [8] 0.978 | [9] 0.982 | [10] 0.982 | [11] 1.01 | [12] 0.978 | [13] 0.996 | [14] 0.988

CC[C@@H]1Cc2cc(O)ccc2C2=C1c1ccc(O)cc1C[C@H]2CC
active: [2] 0.852 | [16] 0.777 | [9] 0.904 | [11] 0.643 | [13] 0.507
inactive: [1] 1.01 | [3] 0.995 | [15] 0.996 | [4] 1.02 | [5] 1.02 | [17] 1.04 | [18] 0.991 | [10] 0.954 | [12] 0.993 | [14] 1.01

CCCN(CCC)C1CCc2ccc(O)cc2C1 (centres undefined)
inactive: [1] 1.03 | [2] 1.1 | [3] 1.01 | [4] 1.01 | [5] 1.01 | [16] 0.993 | [18] 1 | [7] 1.02 | S. cerevisiae deletion strains, locus YNL128W, strain TEP1, stronger effect = lower value 1.02 | [9] 1.01 | [10] 1.01 | [11] 0.995 | [13] 0.991 | [14] 1.02 | [19] 1.01

CC(=O)N[C@@H]1[C@@H](O)[C@H](O)[C@@H](CO)O[C@H]1O
inactive: [20] 0.993 | [21] 0.975 | [22] 0.995 | [23] 0.917 | [24] 0.993 | [25] 0.898 | [26] 0.99 | [27] 0.967

Cc1ccc(/C(C#N)=C2C=C/C(=N/O)C(Cl)=C\2Cl)cc1
inactive: [1] 0.953 | [28] 0.961 | [29] 0.965 | [30] 0.983 | [15] 0.963 | [31] 0.959 | [16] 0.975 | [32] 1 | [33] 1.01 | [18] 1 | [34] 0.865 | [35] 0.999 | [36] 0.825 | [38] 0.973 | [39] 0.991 | [6] 0.984 | [7] 0.721 | [8] 0.962 | [40] 0.885 | [12] 0.98 | [14] 0.949 | [19] 0.952 | [42] 0.681 | [43] 0.929
active: [20] 0.631 | [37] 0.816 | [41] 0.877

COc1ccc(/C(C#N)=C2C=C/C(=N/O)C(Cl)=C\2)cc1
active: [24] 0.851
inactive: S. cerevisiae deletion strains, locus YAR019C, strain CDC15, stronger effect = lower value 0.972 | S. cerevisiae deletion strains, locus YBL105C, strain PKC1, stronger effect = lower value 0.975 | S. cerevisiae deletion strains, locus YBR135W, strain CKS1, stronger effect = lower value 0.959 | S. cerevisiae deletion strains, locus YBR136W, strain MEC1, stronger effect = lower value 0.954 | S. cerevisiae deletion strains, locus YBR160W, strain CDC28, stronger effect = lower value 0.976 | S. cerevisiae deletion strains, locus YDL017W, strain CDC7, stronger effect = lower value 0.984 | S. cerevisiae deletion strains, locus YDL028C, strain MPS1, stronger effect = lower value 0.976 | [30] 0.971 | S. cerevisiae deletion strains, locus YDL108W, strain KIN28, stronger effect = lower value 0.969 | S. cerevisiae deletion strains, locus YDL132W, strain cdc53, stronger effect = lower value 0.948 | S. cerevisiae deletion strains, locus YDL214C, strain PRR2, stronger effect = lower value 0.918 | S. cerevisiae deletion strains, locus YDR052C, strain DBF4, stronger effect = lower value 0.966 | S. cerevisiae deletion strains, locus YDR054C, strain cdc34, stronger effect = lower value 0.958 | S. cerevisiae deletion strains, locus YDR226W, strain ADK1, stronger effect = lower value 0.955 | S. cerevisiae deletion strains, locus YDR477W, strain SNF1, stronger effect = lower value 0.898 | S. cerevisiae deletion strains, locus YER123W, strain YCK3, stronger effect = lower value 0.898 | S. cerevisiae deletion strains, locus YER133W, strain GLC7, stronger effect = lower value 0.906 | S. cerevisiae deletion strains, locus YFL009W, strain cdc4, stronger effect = lower value 0.962 | S. cerevisiae deletion strains, locus YFL029C, strain CAK1, stronger effect = lower value 0.965 | S. cerevisiae deletion strains, locus YFR003C, strain YPI1, stronger effect = lower value 0.97 | S. cerevisiae deletion strains, locus YFR019W, strain FAB1, stronger effect = lower value 0.949 | S. cerevisiae deletion strains, locus YFR028C, strain CDC14, stronger effect = lower value 0.948 | S. cerevisiae deletion strains, locus YGR040W, strain KSS1, stronger effect = lower value 0.864 | S. cerevisiae deletion strains, locus YGR052W, strain FMP48, stronger effect = lower value 0.925 | S. cerevisiae deletion strains, locus YGR092W, strain DBF2, stronger effect = lower value 0.822 | [20] 0.879 | [21] 0.996 | S. cerevisiae deletion strains, locus YHR082C, strain KSP1, stronger effect = lower value 0.937 | S. cerevisiae deletion strains, locus YHR205W, strain SCH9, stronger effect = lower value 0.775 | S. cerevisiae deletion strains, locus YIL147C, strain SLN1, stronger effect = lower value 0.968 | [22] 0.842 | S. cerevisiae deletion strains, locus YJL128C, strain PBS2, stronger effect = lower value 0.942 | S. cerevisiae deletion strains, locus YJL157C, strain FAR1, stronger effect = lower value 0.926 | S. cerevisiae deletion strains, locus YJR016C, strain ILV3, stronger effect = lower value 0.954 | S. cerevisiae deletion strains, locus YJR066W, strain TOR1 (second series), stronger effect = lower value 0.85 | [23] 0.887 | S. cerevisiae deletion strains, locus YKL048C, strain ELM1, stronger effect = lower value 0.929 | S. cerevisiae deletion strains, locus YKL067W, strain YNK1, stronger effect = lower value 0.932 | S. cerevisiae deletion strains, locus YKL101W, strain HSL1, stronger effect = lower value 0.893 | S. cerevisiae deletion strains, locus YKL193C, strain SDS22, stronger effect = lower value 0.964 | S. cerevisiae deletion strains, locus YKL203C, strain TOR2, stronger effect = lower value 0.866 | S. cerevisiae deletion strains, locus YLR133W, strain CKI1, stronger effect = lower value 0.913 | S. cerevisiae deletion strains, locus YLR403W, strain SFP1, stronger effect = lower value 0.866 | S. cerevisiae deletion strains, locus YML070W, strain DAK1, stronger effect = lower value 0.915 | S. cerevisiae deletion strains, locus YMR001C, strain CDC5, stronger effect = lower value 0.959 | S. cerevisiae deletion strains, locus YMR205C, strain PFK2 (second series), stronger effect = lower value 0.941 | S. cerevisiae deletion strains, locus YMR277W, strain FCP1, stronger effect = lower value 0.967 | S. cerevisiae deletion strains, locus YNL006W, strain LST8, stronger effect = lower value 0.985 | S. cerevisiae deletion strains, locus YNL020C, strain ARK1, stronger effect = lower value 0.922 | S. cerevisiae deletion strains, locus YNL161W, strain CBK1, stronger effect = lower value 0.973 | [25] 0.862 | S. cerevisiae deletion strains, locus YNL207W, strain RIO2, stronger effect = lower value 0.961 | S. cerevisiae deletion strains, locus YNL222W, strain SSU72, stronger effect = lower value 0.971 | S. cerevisiae deletion strains, locus YNL307C, strain MCK1 (second series), stronger effect = lower value 0.874 | S. cerevisiae deletion strains, locus YOL078W, strain AVO1, stronger effect = lower value 0.958 | S. cerevisiae deletion strains, locus YOL136C, strain PFK27, stronger effect = lower value 0.894 | S. cerevisiae deletion strains, locus YOR061W, strain CKA2, stronger effect = lower value 0.903 | S. cerevisiae deletion strains, locus YOR119C, strain RIO1, stronger effect = lower value 0.87 | [26] 0.905 | S. cerevisiae deletion strains, locus YOR329C, strain SCD5, stronger effect = lower value 0.985 | S. cerevisiae deletion strains, locus YPL031C, strain PHO85, stronger effect = lower value 0.854 | S. cerevisiae deletion strains, locus YPL153C, strain RAD53, stronger effect = lower value 0.899 | S. cerevisiae deletion strains, locus YPL204W, strain HRR25, stronger effect = lower value 0.864 | S. cerevisiae deletion strains, locus YPL209C, strain IPL1, stronger effect = lower value 0.977 | [27] 0.967 | S. cerevisiae deletion strains, locus YPR025C, strain CCL1, stronger effect = lower value 0.977 | S. cerevisiae deletion strains, locus YPR106W, strain ISR1, stronger effect = lower value 0.96 | S. cerevisiae deletion strains, locus YPR111W, strain DBF20, stronger effect = lower value 0.942 | S. cerevisiae deletion strains, strain NNK1, stronger effect = lower value 0.979 | S. cerevisiae deletion strains, strain TSCII, stronger effect = lower value 0.959

Cc1ccc(S(=O)(=O)/C(C#N)=N\O)cc1
inactive: [1] 0.989 | [28] 0.999 | [29] 1.01 | [30] 1.01 | [15] 1.02 | [31] 0.985 | [16] 0.997 | [17] 0.988 | [20] 0.948 | [32] 0.979 | S. cerevisiae deletion strains, locus YJL187C, strain SWE1, stronger effect = lower value 0.987 | [33] 0.977 | [18] 1.03 | [34] 0.98 | [35] 0.997 | [36] 1.04 | [37] 0.984 | [38] 1.02 | [39] 1 | [6] 0.932 | [7] 1.12 | [8] 0.989 | [40] 0.977 | [12] 0.993 | [41] 0.998 | [14] 1.11 | [19] 1.02 | [42] 0.906 | [43] 0.971
